High-throughput results deposited in PubChem by Center for Chemical Genomics, University of Michigan.
Dicer processing – human Dicer pre-microRNA cleavage inhibition | Q9UPY3 | cat-ELCCA pre-miR-21 Dicer processing, chemiluminescence; active compounds read high | z-score at 25 µM | 47,000 tested, 6% active | AID 1347074; in the data active = z-score above about 3, passing the limit was not always enough;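 also: plate controls were vehicle for no effect and no enzyme for full effect; higher signal means more uncleaved substrate so more Dicer inhibition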
The depositor's hits bear a star. This excerpt belongs to a sample that is enriched for hits.

SMILES	Dicer processing
CCOC(=O)c1c(C)oc2ccc(O)c(CN(C)C)c12	4*
CCCOC(=O)C1=C(C)NC2=C(C(=O)CC(C)(C)C2)C1c1ccc(OC(C)=O)cc1 (stereo not given)	-0.43
COc1ccc(C(=O)CC2(O)C(=O)Nc3ccccc32)c(OC)c1 (stereo not given)	8.38
CCOc1nc(-c2cccc(OC)c2)ccc1-c1noc(C)n1	2.7
COc1ccc(NC(=O)/C=C/c2ccc(Cl)cc2)cc1	-0.89
COc1ccc(S(=O)(=O)N(C(=O)C(C)C)c2ccc3oc(=O)sc3c2)cc1	0.09
CCOC(=O)c1sc(-c2ccc(C)cc2)nc1O	-0.32
O=C1CCCCC1Sc1nc2ccccc2s1 (stereo not given)	0.26
COCCCNC(=S)N/N=C/c1ccc(Cl)c(Cl)c1	0.85
COc1cccc(NC(=O)Nc2nnc(COc3ccc(F)cc3)s2)c1	4.42*
OC(CNC1CCCCC1)Cn1c2ccccc2c2ccccc21 (stereo not given)	-0.84
COc1ccc(-c2cc(OC(=O)c3ccc(Cl)cc3)c3c(C)oc(C)c3c(=O)c2)cc1	1.73
CN(C)S(=O)(=O)N(CC(=O)N1CCc2ccccc2C1)c1ccccc1	0.99
CC(C)(C)C(=O)CSc1nc(N)c(C(=O)C(C)(C)C)s1	-1.07
O=c1c(=O)n2c(nn1CN1CCCCC1)sc1ccccc12	4.14*
COc1ccc(/C=C/c2nc(-c3ccccc3O)n[nH]2)cc1	26.2*
CC(=O)O[C@H]1[C@H](OC(C)=O)[C@H](OC(C)=O)CO[C@@H]1c1nc2ccccc2s1	-0.38
Cn1c(-c2ccccc2)cnc1NCc1ccccc1O	1.93
CCOC(=O)Oc1ccc2c(=O)c(Oc3cc(C)cc(C)c3C)coc2c1	-1.04
CCCOC(=O)C1=C(C)NC2=C(C(=O)CCC2)C1c1ccc(C(=O)OC)cc1 (stereo not given)	-0.51
c1ccc(-c2cc(N3CCOCC3)c3ccccc3n2)cc1	1.14
O=C(NNS(=O)(=O)c1ccccc1)c1csc2ccc(Cl)cc12	0.6
CCc1ccc(C2CC(=O)NC(SCC(=O)OC)=C2C#N)cc1 (stereo not given)	0.55
CCN(C(=O)c1ccccc1)c1cccc2ccccc12	-1.19
CCN(CC)c1cccc(Oc2nc([N+](=O)[O-])nn2Cc2ccccc2F)c1	1.45
SMILES	Dicer processing
Cc1ccc(C(=O)NNC(=O)Cc2nc(-c3ccccc3)sc2C)cc1	-0.03
O=[N+]([O-])/C=C/c1c2ccccc2cc2ccccc12	2.78
COc1cccc2c1OC(c1cccc(F)c1)N1N=C(c3ccccc3O)CC21 (stereo not given)	6.97*
CC(C)(C)n1nc(-c2ccc(Cl)cc2)c(C#N)c1N	0.84
N#CCS(=O)(=O)Cc1ccc(Cl)cc1	-0.91
COc1ccccc1OCCSc1nc2ncnc(N)c2[nH]1	-0.36
CCN(/C=C/c1nnnn1-c1ccc(Cl)cc1)c1ccccc1	3.25*
CCCCCCc1c(O)nc(SCCN(C)C)[nH]c1=O	0.69
Cc1nc(-c2ccccc2)sc1C(=O)NNC(=O)c1ccc(C(F)(F)F)cc1	-0.25
C=CCOc1ccc(C2C(C#N)=C(N)Oc3cc(O)ccc32)cc1Cl (stereo not given)	12.5
Cn1c2c(c(=O)[nH]c1=O)C(c1ccsc1)C1=C(N2)c2ccccc2C1=O (stereo not given)	-2.93
CCOC(=O)C1=NNC2C(=O)N(c3ccccc3)C(=O)C12 (stereo not given)	0.66
Cn1c(CNc2nc3ccccc3n2CCN2CCOCC2)nc2ccccc21	-0.51
C=CCN1C(=O)C(O)(CC(=O)c2cc(C)ccc2C)c2ccccc21 (stereo not given)	9.37*
O=C(Oc1ccccc1)OC1CCS(=O)(=O)C1 (stereo not given)	4*
c1ccc(-c2ccc(-c3cnc(-c4ccncc4)s3)cc2)cc1	3.1*
CCOC(=O)CSc1nnc2c(n1)[nH]c1ccccc12	-0.83
CCOC(=O)c1ccc(NC(=S)NN)cc1	3.51*
O=C1NC(c2ccccc2Cl)Nc2sc3c(c21)CCN(Cc1ccccc1)C3 (stereo not given)	1.91
